# The campaign covered roughly 190,000 compounds. About 1,900 (1%) were called active.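 How the source made its calls: active means percentage of spot-positive cells more than 3 SD above its plate mean, without a fluorescence outlier flag or 80% toxicity; inconclusive means no clear call, values can overlap the other calls; inactive means the rest.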 The list comes from a sample in which actives are over-represented; it also holds similar structures and randomly drawn compounds.
# Test: GFP-LC3 puncta formation changes – imaging, high-content, MEF GFP-LC3, primary screen (AID 463193);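 on % cells with GFP-LC3 spots: spot-positive cell cutoff set from DMSO-treated cells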;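 on toxicity: cell loss after 18 h compound exposure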
# Conditions: autophagy, at 10 µM; % cells with GFP-LC3 spots: stronger effect = higher value; toxicity: measured here: cell loss, nuclei count
Structure (SMILES),% cells with GFP-LC3 spots,toxicity [%]
CCCN1CC=C2C(C#N)=C(N)C(C#N)(C#N)C(c3cc(OC)ccc3OC)C2C1 (centres undefined),99.7% (active),9.7
Cc1ccc2nc(SCc3nnc(-c4ccccc4[N+](=O)[O-])o3)c(C#N)cc2c1,85.6% (active),21.6
COc1ccc(C2c3c(C)nn(-c4ccccc4)c3NC(=O)N2c2ccccc2)cc1 (centres undefined),11% (inactive),17.6
Cc1ccc(N=Cc2c(O)n(-c3nccs3)c(=O)c3ccccc23)c(C)c1,60% (active),-7.63
CCc1nnc(NC(=O)/C=C/c2ccc(C)o2)s1,3.65% (inactive),1.45
COc1ccc(CCn2nnnc2C(c2ccccc2)N2CCN(C)CC2)cc1OC (centres undefined),22.3% (inactive),-9.31
COc1ccc(Nc2ncc(F)c(N3CCOCC3)n2)cc1,7.22% (inactive),8.68
CC(Nc1nc(N2CCCC2)nc2ccccc12)c1ccccc1 (centres undefined),13.8% (active),-2.79
COc1ccc(CCNC(=O)CCn2c(=O)oc3ccccc32)cc1OC,4.11% (inactive),-1.63
O=C(NCCc1c[nH]c2ccccc12)C(=O)NCC1CCCO1 (centres undefined),2.06% (inactive),4.43
CCOc1ccc(Br)cc1S(=O)(=O)N1CCC(C(=O)O)CC1,6.06% (inactive),14.1
O=C1CCC(=O)N1c1ccc(NCCc2ccccc2F)c([N+](=O)[O-])c1,1.23% (inactive),31.5
Cc1c(NC(=O)/C=C/C(=O)O)cccc1[N+](=O)[O-],8.95% (inactive),-17.9
Cc1ccc(S(=O)(=O)C(C#N)c2nc3ccccc3nc2N2CCCC2)cc1C (centres undefined),8.97% (inactive),-8.37
CCN(CC)S(=O)(=O)c1cc([N+](=O)[O-])ccc1NNC(=O)Nc1ccccc1,2.34% (inactive),-10.5
COc1ccc(N2CCN(c3ccc([N+](=O)[O-])cc3Cl)CC2)cc1,3.9% (inactive),14.4
Cc1cccc(N(C(=O)Cc2cccs2)C(C(=O)NCc2ccco2)c2ccncc2)c1 (centres undefined),0.45% (inactive),4.04
Cc1cc([N+](=O)[O-])nn1CCCC(=O)Nc1cccnc1Cl,8.6% (inactive),1.08
Cc1nc([N+](=O)[O-])c(NCCCO)n1Cc1ccccc1,43.4% (inactive),4.77
CC[C@H]1OC(=O)[C@H](C)[C@@H](O[C@H]2C[C@@](C)(OC)[C@@H](O)[C@H](C)O2)[C@H](C)[C@@H](O[C@@H]2O[C@H](C)C[C@H](N(C)C)[C@H]2O)[C@](C)(O)C[C@@H](C)[C@@H]2N[C@@H](COCCOC)O[C@H]([C@H]2C)[C@]1(C)O,10.6% (inactive),20.5
COc1ccc2cc(-c3[nH]ncc3CNCCn3nc(C)cc3C)ccc2c1,16.9% (inactive),22

Structure (SMILES),% cells with GFP-LC3 spots,toxicity [%]
COC(=O)c1nc2n(n1)C(c1ccc([N+](=O)[O-])cc1)C(C(=O)Nc1ccc(Cl)cc1)=C(C)N2 (centres undefined),5.34% (inactive),-5.39
Cc1ccc(N=Cc2c(O)cc(C)oc2=O)c(C)c1,9.61% (inactive),4.32
O=C(NCc1ccco1)c1nn2cccnc2c1Cl,2.07% (inactive),-10.5
CCOC(=O)c1c(NC(=O)Cn2nc(C(F)(F)F)cc2C)sc2c1CCC2,7.63% (inactive),0.444
CCCC(=O)NC(C)C(c1cccs1)N1CCN(c2ccccc2)CC1 (centres undefined),5.17% (active),28.7
Cn1c(-c2ccc(F)cc2)cnc1SCC(=O)NNC(=O)Cc1ccccc1,2.62% (inactive),-10.5
CCOCCCNC(=O)C(NC(=O)c1ccc(=O)[nH]c1)c1ccc(C)cc1 (centres undefined),3.93% (inactive),-0.266
COc1ccc([C@H]2[C@H](C(C)=O)N3N=Cc4ccccc4C3C23C(=O)OC(C)(C)OC3=O)cc1 (some centres undefined),3.81% (inactive),-2.15
COc1ccc(C(=O)NNc2cc(C)nc(NNC(=O)c3ccc(OC)cc3)n2)cc1,0% (inactive),-3.42
CCOC(=O)C1CCCN(C(=O)C2CCN(c3nnc(-n4cccc4)s3)CC2)C1 (centres undefined),15.3% (active),6.19
COc1ccc(NC(=O)Cn2c(=O)n(Cc3ccco3)c(=O)c3ccccc32)cc1,3.23% (inactive),-0.177
CCN1C(=O)/C(=C2/Sc3ccccc3N2CCCS(=O)(=O)O)SC1=S,1.02% (inactive),-10.6
Clc1ccc(CN2CCN(/N=C/c3cccnc3)CC2)cc1,0.128% (inactive),-10.7
O=C(COc1ccc(Cl)cc1)N1CCN(c2cccc(C(F)(F)F)c2)CC1,9.65% (inactive),-3.29
O=C(Nc1ccc(Br)cn1)c1ccc([N+](=O)[O-])cc1Cl,25.9% (inactive),12.1
Cc1cccc(C(=O)N2CCc3c([nH]c4ccccc34)C2CC(C)C)n1 (centres undefined),11% (inactive),-2.26
CC(NC(=O)Nc1ccccc1)C(c1cccs1)N1CCN(c2ccccc2)CC1 (centres undefined),10.1% (inactive),-0.847
O=C(OCC1O[C@@H](OC(=O)c2cc(O)c(O)c(O)c2)[C@@H](OC(=O)c2cc(O)c(O)c(O)c2)[C@@H](OC(=O)c2cc(O)c(O)c(O)c2)[C@@H]1OC(=O)c1cc(O)c(O)c(O)c1)c1cc(O)c(O)c(O)c1 (some centres undefined),0.427% (inactive),-40.5
CCc1nnc(NC(=O)CCCSc2nc3ccccc3[nH]2)s1,1.66% (inactive),-3.54
Cc1ccc(/C=C/C(=O)Nc2ccc([N+](=O)[O-])c(NC(=O)/C=C/c3ccc(C)o3)c2)o1,55.6% (active),0.679
CCO[C@@H]1OC(C(N)=O)=C[C@H](c2ccc(Br)cc2)[C@H]1CCCO,18.2% (inactive),10.9

Structure (SMILES),% cells with GFP-LC3 spots,toxicity [%]
CCc1nc(Nc2ccc3nccnc3c2)c2oc3ccccc3c2n1,19% (active),-4.67
O=c1nc2s/c(=C\c3ccco3)c(=O)n2nc1Cc1ccccc1,1.32% (inactive),-3.5
O=C(CCCN1C(=O)/C(=C/c2ccccc2)SC1=S)Nc1ccc(O)cc1,5.17% (inactive),20.5
O=C(O)CSCC(=O)Nc1cccc(C(F)(F)F)c1,6.64% (inactive),0
Cc1ncoc1C(=O)NCCC(c1ccccc1)c1ccccc1,18% (inactive),11.5
O=C(Cc1ccc(Cl)cc1)NCc1nc(-c2ccccc2)no1,1.76% (inactive),18
Cc1nn(C)c(Oc2ccccc2)c1[N+](=O)[O-],2.75% (inactive),-3.54
COc1ccc(Nc2cc(C)nc(-n3nc(C)cc3C)n2)cc1,1.92% (inactive),48.3
Cc1ccc(NC(=O)c2oc3ccccc3c2C)c([N+](=O)[O-])c1,13.1% (active),22.2
COc1cccc2sc(Nc3nc(C)c(C(C)=O)s3)nc12,21.8% (active),46.9
O=C(Nc1nc2ccc([N+](=O)[O-])cc2s1)c1ccc(S(=O)(=O)N2CCCc3ccccc32)cc1,16.8% (inactive),25.4
CC(=O)/C(=N\Nc1ccc(Cl)cc1Cl)Sc1cccc2cccnc12,80.1% (active),-7.61
Cc1ccccc1CN1C[C@@H]2C[C@@H](c3cn(C)nc3-c3ccccc3)N3CCC[C@@]23C1=O,0.136% (inactive),-5.59
O=C1Nc2ccccc2C12Nc1ccccc1S2 (centres undefined),6.3% (inactive),-0.645
O=C(CSc1nc2ccccc2c(=O)n1CCCO)N1CCc2ccccc21,7.69% (inactive),-0.286
CCOC(=O)Cc1ncccc1C(=O)Nc1ccc(OC)cc1,2.71% (inactive),-9.63
CCOC(=O)/C(C#N)=C/c1ccc(N2CCN(Cc3ccccc3)CC2)cc1,10.3% (inactive),10.6
COc1ccc(-n2ncc3c(N4CCCc5ccccc54)ncnc32)cc1,7.91% (inactive),7.86
COC(=O)c1ccccc1NC(=O)c1cncc(Br)c1,6.11% (inactive),-8.54
S=C(NCc1cccnc1)Nc1ccc(Cl)cc1Cl,1.61% (inactive),10
Cc1ccc(-c2nnc(-c3ccc(NC(=O)c4cccs4)cc3)o2)cc1,9.58% (inactive),-19.8

Structure (SMILES),% cells with GFP-LC3 spots,toxicity [%]
CCn1c(=N)c(C(=O)NCCCOC)cc2c(=O)n3cccc(C)c3nc21,6.38% (inactive),16.3
Cn1c(N)c(C(=O)COC(=O)c2cnc(Cl)c(Cl)c2)c(=O)n(C)c1=O,0.712% (inactive),15.7
O=C(CCl)N(Cc1cccc([N+](=O)[O-])c1)c1cccc(Cl)c1,60.8% (active),58.5
Cc1cc(C)c2[nH]c(=O)c(C(c3nnnn3Cc3ccc4c(c3)OCO4)N3CCCC3)cc2c1 (centres undefined),21.2% (inactive),8.95
CC(=O)c1ccc(Oc2cc(C)nc(-n3nc(C)cc3C)n2)cc1,22.7% (active),52.9
O=C(/C=C/c1ccc(Cl)cc1)Nc1ccc(Br)cn1,20.4% (inactive),30.5
CCN1/C(=C/c2ccc3ccc(C)cc3[n+]2CC)Sc2ccccc21,42.4% (active),14.3
Cc1cc(C(=O)N/N=C/c2ccc(O)c([N+](=O)[O-])c2)c(C)n1-c1ccc(F)cc1,6.11% (inactive),2.16
COc1ccc(C(=O)NC(=S)Nc2ccc(N3CCCC3)cc2)cc1OC,2.21% (inactive),8.63
CC(Oc1cccc(NC(=O)c2cccs2)c1)C(=O)c1ccccc1 (centres undefined),9.23% (inactive),21.1
COc1ccc(NC(=O)CN(C)CC(=O)Nc2cccc(C(F)(F)F)c2)cc1,2.37% (inactive),1.34
Cc1nonc1NC(=O)CSc1nc2ccccc2cc1C#N,0.583% (inactive),-8.81
COc1ccc(N2CCN(C(c3cc4ccc(C)cc4[nH]c3=O)c3nnnn3C3CCCC3)CC2)cc1 (centres undefined),5.85% (inactive),-3.74
CCn1c(-c2cc(OC)ccc2OC)csc1=Nc1c(C)n(C)n(-c2ccccc2)c1=O,12.4% (active),-0.744
Cc1ccc(-n2cc(CN(C)Cc3nccn3C)c(-c3cccc(C)c3)n2)cc1,1% (inactive),-0.155
CCOC(=O)NNC(=O)c1ccc(Cl)cc1,2.34% (inactive),8.61
CCN(CC)C(=O)CSc1nnc(C2CCCCC2)o1,4.79% (inactive),-0.426
CCNC(=S)N(CCc1c(C)[nH]c2ccc(C)cc12)Cc1ccco1,19.1% (active),0.117
COc1ccc(NC(=O)C(Br)C(C)C)cc1 (centres undefined),14.9% (inactive),8.32
